# Assay results: ChEMBL document CHEMBL4888484, “Replenishing the malaria drug discovery pipeline: Screening and hit evaluation of the MMV Hit Generation Library 1 (HGL1) against asexual blood stage Plasmodium falciparum ,using a nano luciferase reporter read-out” (2022)
# In all, about 150,000 compounds went through this assay and about 540 (0.36%) showed an effect of 50% or more. For the sample, strong results were picked, then their nearest neighbours and some compounds at random.
# Tested on: Plasmodium falciparum
# Assay: Primary screen in NF54 nanoGlo assay, in single point, at 2uM, 72h; a lower Z score goes with more inhibition
# Assay type: functional, Erythrocyte
# Conditions: timepoint 72 hour
SMILES,% Inhibition,Z score
CC(C)(C)c1ncc(-c2cc(F)cc3cccnc23)[nH]1,-16%,1.82
CCc1nsc(N2CC(C)N(CC#N)C(C)C2)n1 (centres undefined),-3%,0.45
Cn1c(-c2ccccc2)cn2cc(-c3ccc(Cl)cc3)nc12,54%,-1.03
COc1cc(-c2ccc(C(=O)N3CCC[C@H](O)C3)cc2)nc(OC)n1,2%,-0.43
Cc1ccncc1CN(C)C(=O)[C@]1(O)CCc2cc(Br)ccc2C1,-5%,1.08
O=C(c1cc(-c2ccco2)n[nH]1)N1CCC(N2CCC(Oc3ccccc3F)CC2)CC1,59%,-4.88
CNC(=O)Nc1cccc(NC(=O)c2cncc(-c3cnn(C)c3)c2)c1,24%,-3.15
CN1C[C@]2(CCCN(Cc3ccc(OCC(=O)c4ccccc4)cc3)C2)CCC1=O,-5%,0.67
C[C@@H](CNc1nc(-c2ccccc2)nc2nc(-c3ccc(Cl)cc3)oc12)N1CCOCC1,-17%,2.25
Cc1cccc(N(CCC#N)C(=O)c2cc3ccccc3c(=O)[nH]2)c1,-18%,1.68
COc1ccccc1N(Cc1ccccc1)C1=NC(=[N+](Cc2ccccc2)c2ccccc2OC)c2ccccc21,73%,-6.15
CCC(=O)NCc1nc2c(n1C)CN(C(=O)c1ccc(CC)cc1)CC2,2%,-0.2
Cc1ccc2[nH]c3c(c2c1)C[C@@H](N1C(=O)CN(CC(C)C)C1=O)CC3,-3%,0.39
COc1cc(C(=O)Nc2[nH]c(=O)ncc2F)ccc1Cl,76%,-11.96
Cc1noc2ncnc(N3CCCC3CC(O)c3cnn(C)c3)c12 (centres undefined),4%,-0.69
CC(C)CN1CCCC1C(=O)N1CCO[C@H]2CCC[C@H]21 (some centres undefined),-5%,0.92
CC(CCO)C1(CNC(=O)NCC2CCCO2)CCC1 (centres undefined),-7%,1.25
CN1CCN(C[C@@]2(Cc3ccccc3)CCOC2)CC1,-3%,0.56
COc1c(C)cnc(Cn2cnc(N)n2)c1C,8%,-0.99
Cn1c(-c2ccc(Cl)c(Cl)c2)c[n+](CC(=O)c2ccc(-c3ccccc3)cc2)c1N,53%,-0.87
CC(=O)[C@H](C)n1nc(C2CC2)ccc1=O,-17%,2.21
O=C(NC1=NN2C(=NC(c3ccccc3)=C[C@H]2c2ccc(F)cc2)N1)c1ccccc1,-11%,1.69
CCn1c(-c2cc(NC(=O)c3ccncc3)[nH]n2)cc2ccc(OC)cc21,34%,-3.83
Cc1ccc(-c2c[n+](-c3ccc(OC(F)F)cc3)c3n2CCCCC3)cc1,66%,-12.11
CCOC(=O)Nc1cc(C2CC2)nn1-c1nc2c(c(=O)[nH]1)CCCC2,4%,-0.55
CO[C@H]1COCC[C@@H]1NC(=O)c1ccc(C#CC(C)(C)O)o1,1%,-0.19

SMILES,% Inhibition,Z score
Cc1ccc(C)c(NC(=O)c2c(Oc3ccc(F)cc3)nc(C)c(Cl)c2C)c1,-8%,1.01
Cc1ccc(CN2C[C@@H](CO)[C@H](NC(=O)C3CCC3)C2)o1,-6%,0.86
CC(CNC(=O)N(C)CCc1cccs1)N1CCOCC1C (centres undefined),5%,-0.94
COc1ccc(-c2nc(C)c(C(=O)Nc3n[nH]c(CC(C)C)n3)s2)cc1OC,15%,-2.32
O=C(Cc1ccc(N(Cc2ccc(F)cc2)C(=O)c2cccc(F)c2)cc1)NCc1ccccc1,-2%,0.3
O=C(Nc1ccc(-c2c3ccccc3c(-c3ccc(NC(=O)c4cccc5ccccc45)cc3)c3ccccc23)cc1)c1cccc2ccccc12,-8%,1.08
CC(C)(C)OC(=O)C1C[C@@H](N)[C@@H](n2cc(C(C)(C)C)nn2)C1 (some centres undefined),-7%,1.24
Cc1ccc2c(c1)c1c(n2S(=O)(=O)c2ccc(C(C)(C)C)cc2)CCCN(C)C1,67%,-13.88
NC(=O)[C@@H]1CN(Cc2ccc(-c3ccc(Cl)cc3)s2)CCO1,-11%,1.78
COc1cc(-c2n[nH]cc2CN(C[C@H]2CCC(=O)N2)C(C)C)cc(OC)c1OC,-18%,1.93
CCn1c(CN[C@H](c2ccccc2)c2cccs2)nc2cc(S(=O)(=O)N3CCCCC3)ccc21,14%,-1.61
O=C(c1ccccc1)c1ccc(O)c(CN2CCCN(c3ccc(C(F)(F)F)cn3)CC2)c1O,84%,-8.75
CN1CCN(Cc2cc3cc4c(cc3nc2-c2ccc(Cl)cc2)OCO4)CC1=O,53%,-6.77
CN(Cc1cccnc1)C(=O)c1csc(NC(=O)c2ccc(Cl)cc2Cl)n1,-12%,1.69
COc1cc(C2N[C@H](C(=O)O)Cc3c2[nH]c2ccccc32)ccc1OCc1ccccc1 (some centres undefined),-3%,0.42
CC1CCN(c2nccnc2Oc2ccc(C(=O)N3CCN(c4ccccc4Cl)CC3)cc2)CC1,11%,-1.7
CO[C@@H]1CCC[C@@H]2CN(C(=O)C3(c4ccccc4)CCCC3)C[C@@H]21,-4%,0.35
CC(=O)C(=CNc1ncc(C(F)(F)F)cc1Cl)C(C)=O,-6%,1.17
Cc1nn(-c2nc3ccccc3[nH]2)c2c1[C@@H](c1c(C)sc3ccccc13)CC(=O)N2,4%,-0.46
Cc1cc(=O)[nH]c(-n2nc(C3CC3)cc2NC(=O)C(c2ccccc2)c2ccccc2)n1,86%,-11.5
Cn1c(-c2ccccc2)cn2cc(-c3ccc(F)cc3)nc12,38%,-0.19
CCc1ccc(-c2cc3n(n2)C[C@@](C)(C(=O)NC2CCCCC2)N(c2cccc(C)c2C)C3=O)cc1,-2%,0.32
O=C(Cc1ccc2[nH]c(=O)[nH]c2c1)N1CCOC[C@@H]1CC1CCC1,2%,-0.19
CNC(=O)[C@@H]1C[C@@H](Nc2ccnc(OC)c2C#N)CN1Cc1ccccn1,2%,-0.32
Cc1ccc(N2CCCC2=O)cc1NC(=O)N1CCC(c2n[nH]cc2C)CC1,-8%,1.78
C[C@H]1CCc2c(cnc3c(C(=O)NCc4ccccc4)cnn23)C1,33%,0.71
